VACV Venus inh: inhibitors of vaccinia virus (Venus reporter) | Vaccinia virus Venus reporter expression, fluorescence | Potency, µM (titrated, usually from 36.5 µM), without a hit: at the highest dose activity change, negative = inhibition, most hits filed as inhibitors | hit rate 0.46% among 330,000; calls by dose curve; tested in A549 cells; further: nearly all actives have a fitted effect of over 30% in size
FMDV inh: foot and mouth disease virus antiviral activity. FMDV antiviral cell-based qHTS. Potency, µM (titrated, usually from 57.9 µM), inactives show top-dose activity change, negative = inhibition, actives largely listed as inhibitors. hit rate 1.2% among 410,000; calls by dose curve; tested in HEK293T cells; further: read-out not given here; nearly all actives have a fitted effect of over 45% in size
Marburg entry inh: Marburg virus entry inhibition | Marburg virus pseudotyped entry inhibition, cell reporter | Potency, µM (top dose mostly 37.8 µM), inactives show top-dose activity change, negative = inhibition, most hits filed as inhibitors | hit rate 1.8% among 300,000 | AID 540276; calls by dose curve; tested in HEK293 cells
HCV inhibitor: HCV inhibition; hit rate 3.4% among 340,000; Potency, µM (series often up to 41.8 µM), without a hit: at the top dose activity change, negative = inhibition, hits mostly inhibitors; AID 651820; Huh7.5.1 HCVcc-Cre infection, luciferase reporter, 44 h; active means well fitted inhibition curve with a large enough effect; inconclusive means small, poorly fitted or top-dose-only effect, or another doubt; inactive means no such curve, though single readings can be large or run the other way
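Compounds are dispensed onto cells plated 4 h earlier at 1,000 per well, with HCVcc-Cre virus (about 0.5 moi) added next. Following 44 h of culture, luminescent signal is measured for 15 sec after 15 min with substrate at room temperature.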
VACV mCherry inh: vaccinia inhibition (mCherry reporter); Potency, µM (doses to about 36.5 µM), for inactives: top-dose activity change, negative = inhibition, usual class: inhibitors; hit rate 0.63% among 310,000; Vaccinia virus mCherry reporter infection, fluorescence; AID 720579; calls by dose curve; tested in A549 cells; further: nearly all actives have a fitted effect of over 35% in size
Lassa entry inh: Lassa virus entry inhibition; Lassa virus pseudotype entry inhibition, cell reporter; Potency, µM (highest dose often 37.9 µM), for the others: at the highest dose activity change, negative = inhibition, most hits filed as inhibitors; hit rate 1.2% among 300,000; calls by dose curve; tested in HEK293 cells; further: nearly all actives have a fitted effect of over 50% in size
* = called active by the depositor; i = inactive; ? = inconclusive; nt = no result given; [ ] = dose if it differs, or a comment. Rows were chosen to be rich in hits. Some 5.3% of all compounds tested hit in one or more screens of this group. On the % scale 0 is the no-effect control and ±100 the full control effect; potency means the concentration at half of the fitted maximal effect.

SMILES	VACV Venus inh	FMDV inh	Marburg entry inh	HCV inhibitor	VACV mCherry inh	Lassa entry inh
COc1ccc(CCNCCC(c2ccccc2)c2ccccc2)cc1OC	-12.1%	?	nt	nt	i	nt
CCOC(=O)c1c(NC(=O)c2nn(CC)cc2Br)c(C#N)nn1-c1ccccc1	-8.0%	-22.4%	?	11.2µM*	-16.2%	-27.3%[14.3 µM]
COc1ccc(C(=O)O/N=C(\N)c2ccccn2)c(OC)c1	-17.0%	-57.5%	?	?	-2.6%	?
COc1ccc(-n2c(SCc3ccccc3F)nc3c([nH]c4ccccc43)c2=O)cc1OC	-26.6%	?	nt	nt	-28.6%	?
c1ccc(Nc2nc(N3CCNCC3)nc(N3CCOCC3)n2)cc1	-6.0%	-14.1%	11.2µM*	-21.3%	-18.0%	8.91µM*
CCOc1ccc(C(=O)Nc2ccc(N3CCN(C)CC3)cc2)cc1Br	?	-7.0%	11.2µM*	-9.1%	nt	6.0%
Cc1cccc(/C=N/NC(=O)c2cc(Br)ccc2O)n1	-22.5%	38.8%	?	3.98µM*	-28.7%	?
CCc1cccc(C)c1NC(=O)CSc1n[nH]c(-c2ccccc2)n1	-15.9%	?	nt	nt	-13.1%	1.9%[46.1 µM]
c1ccc(CN2CCN(c3nc(-c4ccccc4)nc(-n4ccnc4)n3)CC2)cc1	nt	-1.2%	?	11.2µM*	nt	-4.9%
Cc1cc(C(=O)Cn2ncc(Cl)c(Cl)c2=O)c(C)n1CC(F)(F)F	14.1µM*	?	?	?	?	?
COc1ccccc1-c1cc(C(F)(F)F)nc(S(=O)(=O)CCCC(=O)NCc2ccc(F)cc2)n1	-15.9%	14.1µM*	?	?	?	?
COCc1c(C(=O)N2CCCC(C)C2)cnn1-c1nccc(-c2cc(C)sc2C)n1 (stereo not given)	-2.7%	25.9%	nt	nt	-5.3%	nt
O=C(NCc1ccc2c(c1)OCO2)c1ccc2c(c1)N(Cc1c(F)cccc1Cl)C(=O)c1ccccc1S2	3.1%[7.34 µM]	-2.9%	?	nt	-2.2%[7.34 µM]	-3.7%[46.1 µM]
COc1ccc(-c2cc(C)no2)cc1S(=O)(=O)Nc1cccc(C)c1	nt	27.9%	nt	10µM*	nt	nt
COC(=O)N[C@@H](C=Cc1ccco1)[C@]1(C(=O)OC)CCCC1=O	nt	nt	3.0%[14.2 µM]	nt	nt	nt
COc1ccc(-n2nc3c(N4CCC(C(=O)NCCc5ccccc5)CC4)nnc(C)c3c2C)cc1	?	-23.2%	nt	nt	?	-5.4%[46.1 µM]
CN(c1ccccc1)S(=O)(=O)c1cccc(NC(=O)c2ccc(Cl)c([N+](=O)[O-])c2)c1	-20.5%	31.6µM*	?	11.2µM*	i	?
COCCN(C(=O)CSc1nnc(-c2cccc(F)c2)n1N)c1c(N)n(Cc2ccccc2)c(=O)[nH]c1=O	nt	-13.9%	nt	0.3%	nt	nt
COc1ccc(NC(=O)c2cccc(S(=O)(=O)N(C)c3ccccc3)c2)cn1	-14.3%	35.5µM*	-29.7%	?	-24.8%	?
O=C(N/N=C\c1cn(-c2ccccc2)nc1-c1ccccc1)c1ccc(Br)o1	-29.1%	?	?	3.98µM*	?	?
C[C@@H]1CN(C2CCN(C(=O)c3ccccc3)CC2)C[C@H](C)O1	nt	nt	0.0%	nt	nt	nt
Cc1ccc(CNC(=O)c2ccc(N3CCC4(CC3)CC(c3ccccc3)=NO4)c(NC(=O)c3cccc(C)c3)c2)cc1	-9.5%	-8.8%	nt	10.6%	6.3%	nt
Cc1cccc(NC(=O)c2ccc3c(=O)n4c(nc3c2)CCCCC4)n1	-10.6%	-68.6%	?	14.1µM*	-19.9%	?
CC[C@]12c3[nH]c4ccc(Cl)cc4c3CCN1C(=O)[C@@H](CC(=O)NC/C=C(\C)CCC=C(C)C)C[C@@H]2C(=O)N1CCN(C(=O)C2CC2)CC1	?	?	nt	22.4µM*	-24.6%	nt
Cc1ncc2c(c1CNS(=O)(=O)N(C)C)CCN(C(=O)c1ccc(-c3ccc(F)cc3)cc1)C2	1.8%	-17.6%	nt	nt	-9.1%	nt
SMILES	VACV Venus inh	FMDV inh	Marburg entry inh	HCV inhibitor	VACV mCherry inh	Lassa entry inh
O=S(=O)(Nc1cccc2cccnc12)c1ccccc1	12.6µM*	?	?	?	10µM*	?
Cc1cccc(N2CCN(S(=O)(=O)c3cc(C(=O)Nc4ccc(Oc5ccccc5)cc4)ccc3F)CC2)c1C	-25.5%	?	nt	nt	-27.2%	?
Cc1ccc(SC[C@H](Cc2ccccc2)N2CC[C@@H](C(C)(C)C)CCC2=O)cc1	-8.1%	nt	nt	nt	i	nt
CCOC(=O)Nc1c(C(=O)OC)[nH]c2cc(OC)ccc12	-16.9%	-9.2%	?	25.1µM*	?	?
COc1cc(/C=C/C(=O)OCC(=O)N2c3ccccc3NC(=O)C2(C)C)cc(OC)c1OC	nt	28.2µM*	nt	?	nt	nt
O=C(Nc1ccccc1N1CCCCC1)c1ccc(Cl)c([N+](=O)[O-])c1	?	?	1.5%[14.2 µM]	12.6µM*	-20.7%	30.3%
COc1ccc(-c2noc(-c3ccc(NCC4CCCO4)c([N+](=O)[O-])c3)n2)cc1OC (stereo not given)	-4.0%	-14.4%	-21.9%[46.1 µM]	nt	-4.5%	5.4%[46.1 µM]
CCc1nc2ccc(C(=O)NCc3cc(OC)ccc3OC)cc2nc1CC	2.8%	-9.6%	nt	nt	-10.3%	-19.6%[46.1 µM]
COCCNC(=O)c1cccc(OC2CCN(Cc3ccc(OC(F)F)cc3)CC2)c1	-15.4%	?	2.8%[46.1 µM]	7.08µM*	-12.7%	-6.0%[46.1 µM]
COc1cc(OC)c(OC)cc1CCC(C)NCCC(c1ccccc1)c1ccccc1 (stereo not given)	?	-13.5%	nt	7.94µM*	?	nt
COc1ccc(OC)c([C@@H](O)[C@H](C)N)c1	-6.6%	-8.0%	nt	nt	i	nt
CN[C@@H](C)[C@H](O)c1ccccc1	0.1%	-7.0%	11.2µM*	nt	-11.1%	nt
O=C(Nc1ccc(Cl)cc1Cl)C1=Cc2ccccc2OC1	-17.2%	-32.4%	?	-3.6%	-26.1%	12.6µM*
CN(C)c1ccc(Cc2cc3c(O)ccc(O)c3cc(Cc3ccc(N(C)C)cc3)c2=O)cc1	7.0%	-19.9%	?	11.2µM*	-6.7%	-28.4%
CCCOc1ccc(C2C(=O)N(C3CCCCCC3)CC(=O)N2C(C)C)cc1OC (stereo not given)	-8.4%	-20.1%	nt	nt	-7.2%	?
Cc1ccc(-c2nc(C(=O)NCCCN3CCOCC3)cc3c2[nH]c2ccccc23)cc1	-20.5%	-25.8%	nt	11.2µM*	-13.4%	nt
Cn1nc(C(C)(C)C)cc1C(=O)N1CCCCC1c1cc(C(=O)NCc2cccnc2)no1 (stereo not given)	-14.7%	-13.3%	nt	nt	i	nt
COc1cc(C2CC(=O)C3=C(C2)Nc2ncnn2C3c2cccs2)cc(OC)c1OC (stereo not given)	-10.2%	-10.3%	-4.0%[46.1 µM]	-0.4%	i	-13.1%[46.1 µM]
COC(=O)c1ccc(Nc2nc(N3CCOCC3)nc(N3CCOCC3)n2)cc1	-13.8%	-10.9%	2µM*	?	i	?
CC(N)C(=O)NC1C2C(=C(O)CC(O)C2O)C(=O)OC1(C)C(Cl)Cl (stereo not given)	1µM*	?	0.316µM*	?	?	0.501µM*
CCc1nnc(NC(=O)c2ccc(Cl)c(S(=O)(=O)N3CCc4ccccc4C3)c2)s1	3.1%	25.1µM*	3.9%	?	-3.3%	4.0%
CCOC(=O)c1c(NC(=O)COC(=O)c2ccc(Cl)nc2)sc(C)c1C	?	-14.4%	nt	nt	?	nt
CCCCCCCCCC[n+]1ccc(/C=C/c2ccc(N(C)C)cc2)c2ccccc21	nt	nt	nt	nt	i	nt

From PubChem BioAssay
